Results as given in PubChem BioAssay AID624273 (Broad Institute, 2012).
Hit rate of the full screen: of about 1,000 compounds, about 230 (23%) were called active. Not shown: some 1% with an inconclusive outcome. Some of the results follow. Measured potencies and affinities stand elsewhere. Values without a mark were called inactive. The rule behind the calls is not given here.

target: Long-chain-fatty-acid--AMP ligase FadD28 (Mycobacterium tuberculosis (strain ATCC 25618 / H37Rv)) (UniProt P9WQ59); assay: inhibitors of FadD28 bisubstrate probe binding, dose response, biochemical, fluorescence polarization, cherry-pick (AID 624273); conditions: series mostly up to 50 µM; activity change, negative = inhibition: at the top concentration
Sequence (P9WQ59 whole entry, looked up): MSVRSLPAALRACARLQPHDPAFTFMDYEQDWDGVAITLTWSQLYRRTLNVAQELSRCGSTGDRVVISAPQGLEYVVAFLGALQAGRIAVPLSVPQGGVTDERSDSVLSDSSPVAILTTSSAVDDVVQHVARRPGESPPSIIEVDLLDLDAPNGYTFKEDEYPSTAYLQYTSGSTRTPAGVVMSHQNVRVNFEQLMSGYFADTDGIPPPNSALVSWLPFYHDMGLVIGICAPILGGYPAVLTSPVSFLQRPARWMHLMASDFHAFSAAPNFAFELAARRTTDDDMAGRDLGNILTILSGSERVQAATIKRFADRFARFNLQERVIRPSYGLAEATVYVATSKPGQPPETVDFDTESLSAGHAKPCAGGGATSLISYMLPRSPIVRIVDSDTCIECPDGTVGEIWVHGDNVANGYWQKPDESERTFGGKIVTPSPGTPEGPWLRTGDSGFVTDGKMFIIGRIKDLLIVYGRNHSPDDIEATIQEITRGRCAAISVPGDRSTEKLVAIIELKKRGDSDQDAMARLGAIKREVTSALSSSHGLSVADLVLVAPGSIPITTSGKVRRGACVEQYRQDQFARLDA

How did the “activity change, negative = inhibition” value turn out when O=C(c1cccc(S(=O)(=O)N2CCN(c3ccccc3)CC2)c1)N1CCCCCCC1 was run?
Its value is -6.53%.

Cc1ccccc1-c1nnc(-c2cccc3ccccc23)o1 was tested. Which “activity change, negative = inhibition” value did it give?
Its value is -3.76%.

COc1ccc(C)cc1NC(=O)CSc1nnc(-c2ccc(Br)cc2)o1 was tested. Which “activity change, negative = inhibition” value did it give?
The value was -0.706%.

For CCc1cccc(NC(=O)COC(=O)/C=C/c2cccs2)c1, which “activity change, negative = inhibition” value is on record?
Its value is 2.6%.

How did the “activity change, negative = inhibition” value turn out when COc1ccc(C(=O)c2ccsc2N)cc1 was run?
The value was -3.79%.

For Cc1ccc(OCCCN2CCOCC2)cc1, which “activity change, negative = inhibition” value is on record?
Its value is -0.236%.

Cc1ccc(S(=O)(=O)/N=C2\C=C(Nc3ccc(O)cc3)C(=O)c3ccccc32)cc1 was tested. Which “activity change, negative = inhibition” value did it give?
The value was -11.4%.

Which “activity change, negative = inhibition” value does the source give for O=C(COC(=O)c1cc(S(=O)(=O)Nc2ccccc2Cl)ccc1O)Nc1nc2ccccc2s1 here?
Its value is -2.04%.

Which “activity change, negative = inhibition” value does the source give for O=C(COC(=O)c1ccc(NS(=O)(=O)c2cccs2)cc1O)Nc1nc2ccccc2s1 here?
The value was -4.46%.

Which “activity change, negative = inhibition” value does the source give for CCc1nnc(NC(=O)CSc2ncnc3c2oc2ccccc23)s1 here?
The value was -2.91%.

How did the “activity change, negative = inhibition” value turn out when O=C(CSc1nnc(Cc2ccccc2)n1-c1ccccc1)NNC(=O)Cc1ccccc1 was run?
The value was -1.66%.

For O=C(NCC(c1cccs1)N1CCOCC1)c1cc2ccccc2oc1=O (stereo not drawn), which “activity change, negative = inhibition” value is on record?
Its value is -4.79%.

Which “activity change, negative = inhibition” value does the source give for O=c1c2c3c(sc2nc2n1CCC2)CCCC3 here?
The value was -5.38%.

With CCc1cccc2c(C(=O)CN3C(=O)NC(C)(c4cccc5ccccc45)C3=O)c[nH]c12 (stereo not drawn) as the compound, how does the “activity change, negative = inhibition” value read?
Its value is -14.2%.

For CC(C)C(NC(=O)c1ccc2c(c1)OCO2)C(=O)N/N=C/c1cccs1 (stereo not drawn), which “activity change, negative = inhibition” value is on record?
Its value is -4.73%.

For NC(Cc1ccc(C(F)(F)F)cc1)c1csc(NC(=O)Nc2ccccc2)n1 (stereo not drawn), which “activity change, negative = inhibition” value is on record?
Its value is -13.6%.

How did the “activity change, negative = inhibition” value turn out when Oc1ccccc1/C=N/n1c2ccccc2c2ccccc21 was run?
The value was -3.98%.

For Oc1ccc(/C=N/N(Cc2ccccc2)c2ccccc2)c(O)c1O, which “activity change, negative = inhibition” value is on record?
Its value is -9.42%.

Which “activity change, negative = inhibition” value does the source give for CCN=c1scc(-c2ccco2)n1/N=C/c1ccc(OC)c(O)c1 here?
Its value is -1.88%.

For CN=c1scc(-c2ccco2)n1/N=C/c1ccc(O)c(O)c1, which “activity change, negative = inhibition” value is on record?
The value was -3.77%.

How did the “activity change, negative = inhibition” value turn out when CCOC(=O)c1c(-c2ccc(C)s2)csc1NC(=O)c1cccs1 was run?
The value was -5.93%.

For CCOc1ccccc1NC(=O)CSc1nnc(-c2ccncc2)o1, which “activity change, negative = inhibition” value is on record?
Its value is -7.28%.

For CCOc1ccc(C(=O)Nc2cc(-c3nc4ccccc4[nH]3)ccc2C)cc1[N+](=O)[O-], which “activity change, negative = inhibition” value is on record?
Its value is -2.24%.

How did the “activity change, negative = inhibition” value turn out when CC(C)NCC(=O)Nc1c2c(nc3ccccc13)CCC2 was run?
Its value is 2.17%.

With O=c1[nH]nc(-c2ccccc2)cc1-c1ccccc1 as the compound, how does the “activity change, negative = inhibition” value read?
Its value is -2.33%.

How did the “activity change, negative = inhibition” value turn out when COc1ccccc1CN1CCCC(C(=O)N2CCCCC2)C1 (stereo not drawn) was run?
Its value is -3.04%.

Which “activity change, negative = inhibition” value does the source give for COc1cccc(/C=N/Nc2nc(C)cc(=O)[nH]2)c1OC here?
Its value is -8.26%.

How did the “activity change, negative = inhibition” value turn out when CCOC(=O)C1=C(C)NC(C)=C(C(=O)OCC)C1c1sccc1C was run?
The value was -4.22%.

COc1cccc(CN(C)C(=S)Nc2ccc(C)c(C)c2)c1 was tested. Which “activity change, negative = inhibition” value did it give?
The value was -8.65%.

CCOc1ccc(-n2c(=O)c3sccc3n(CC(=O)Nc3cccc(OC)c3)c2=O)cc1 was tested. Which “activity change, negative = inhibition” value did it give?
Its value is -5.66%.

How did the “activity change, negative = inhibition” value turn out when Nc1ccc(NC(=O)NC2CCCCC2)cc1[N+](=O)[O-] was run?
Its value is -4.53%.

How did the “activity change, negative = inhibition” value turn out when O=C(Nc1cccc(F)c1)NC1CCCCCCC1 was run?
The value was -9.32%.

N=c1n(Cc2ccccc2)c2ccccc2n1CC(O)c1ccco1 (stereo not drawn) was tested. Which “activity change, negative = inhibition” value did it give?
Its value is -1.34%.

With CC(=O)Nc1ccc(OC(F)(F)C(F)F)c(NC(C)=O)c1 as the compound, how does the “activity change, negative = inhibition” value read?
The value was -0.083%.

CCn1ncc(NC(=S)NCCc2ccccc2)c1C(N)=O was tested. Which “activity change, negative = inhibition” value did it give?
Its value is -2.3%.

With CC(C)CC(=O)Nc1nnc(S(=O)(=O)N(C)c2ccc(Cl)cc2)s1 as the compound, how does the “activity change, negative = inhibition” value read?
The value was -4.92%.

Which “activity change, negative = inhibition” value does the source give for COc1ccc(/C=N/n2c(SC)nnc(C(C)(C)C)c2=O)cc1OC here?
Its value is -5.2%.

Which “activity change, negative = inhibition” value does the source give for COc1ccc(/C=N/NC(=O)CN(C2=NS(=O)(=O)c3ccccc32)c2ccccc2)cc1OC here?
Its value is 0.459%.

With c1ccc(-c2nnc(N3CCCC3)nc2-c2ccccc2)cc1 as the compound, how does the “activity change, negative = inhibition” value read?
The value was -12.7%.

For CC(O)(c1cccnc1)c1nc(-c2cccc(C(F)(F)F)c2)cs1 (stereo not drawn), which “activity change, negative = inhibition” value is on record?
The value was 0.004%.

For CCN(CC)S(=O)(=O)c1cccc(C(=O)NCCCN2CCOCC2)c1, which “activity change, negative = inhibition” value is on record?
The value was 0.631%.

With O=C(NCCc1c[nH]c2ccccc12)/C(=C/c1ccco1)NC(=O)c1ccco1 as the compound, how does the “activity change, negative = inhibition” value read?
The value was -0.53%.

Which “activity change, negative = inhibition” value does the source give for COc1ccc(CCNC(=O)c2ccc(Cl)c(S(=O)(=O)N(C)c3ccccc3)c2)cc1 here?
The value was -12.1%.

How did the “activity change, negative = inhibition” value turn out when COc1ccc(CC(=O)Nc2nnc(SCc3ccccc3)s2)cc1S(=O)(=O)N1CCOCC1 was run?
The value was -13%.

Which “activity change, negative = inhibition” value does the source give for Cc1ccc(C(=O)OCC(=O)c2ccc(Br)cc2)cc1S(=O)(=O)N1CCOCC1 here?
The value was -11.9%.

How did the “activity change, negative = inhibition” value turn out when O=C(COC(=O)c1ccc(Cl)c(S(=O)(=O)N2CCCCCC2)c1)Nc1ccccc1 was run?
Its value is -0.876%.

How did the “activity change, negative = inhibition” value turn out when Cc1oc(/C=N/NS(=O)(=O)c2ccccc2)cc1Br was run?
The value was -12.7%.

Cc1sc(-n2c(C)cc(/C=C3\SC(=S)NC3=O)c2C)c(C#N)c1C was tested. Which “activity change, negative = inhibition” value did it give?
Its value is -17.2%.

With O=C1C2ON(c3ccccc3)C(c3ccccn3)C2C(=O)N1c1ccc(Br)cc1 (stereo not drawn) as the compound, how does the “activity change, negative = inhibition” value read?
Its value is -17%.

How did the “activity change, negative = inhibition” value turn out when Cn1nnnc1NCc1cccc(Cl)c1 was run?
The value was -1.85%.

How did the “activity change, negative = inhibition” value turn out when Cc1nnc(NC(=O)c2sc3nc(-c4cccs4)cc(C(F)(F)F)c3c2N)s1 was run?
The value was -3.55%.

COc1ccccc1NC(=O)CSCC(=O)N1c2ccccc2CCc2ccccc21 was tested. Which “activity change, negative = inhibition” value did it give?
The value was 3.81%.

With O=C(Cn1cnc2c(oc3nc4c(cc32)CCCC4)c1=O)Nc1cccc(Cl)c1 as the compound, how does the “activity change, negative = inhibition” value read?
The value was -19.7%.

Which “activity change, negative = inhibition” value does the source give for N#Cc1ccccc1NC(=O)c1cc(=O)c2ccccc2o1 here?
The value was -1.27%.

With NC(Cc1ccc(Cl)cc1)c1csc(NC(=O)Nc2ccccc2)n1 (stereo not drawn) as the compound, how does the “activity change, negative = inhibition” value read?
The value was 17.3%.

Which “activity change, negative = inhibition” value does the source give for Nc1ccc(C(CC(=O)O)n2cccc2)cc1 (stereo not drawn) here?
The value was -9.59%.

Which “activity change, negative = inhibition” value does the source give for Cc1ccc(Cn2nnc3c(=O)[nH]c(C4CCN(S(=O)(=O)Cc5ccccc5)CC4)nc32)cc1 here?
The value was -2.02%.

With COc1cc(/C=C2/C(=O)NN(c3cccc(Cl)c3)C2=O)cc(OC)c1O as the compound, how does the “activity change, negative = inhibition” value read?
The value was -11.7%.

How did the “activity change, negative = inhibition” value turn out when COc1cc(/C=C2/C(=O)NN(c3ccc(Cl)cc3)C2=O)ccc1OC(=O)c1ccco1 was run?
Its value is -6.33%.

With Cc1ccc(OCC(=O)NCCS(=O)(=O)N2CCN(c3ccccc3)CC2)cc1 as the compound, how does the “activity change, negative = inhibition” value read?
The value was -4.58%.

For COc1ccc(S(=O)(=O)N2CCCCC2)cc1NC(=O)CN1CCN(C(C)=O)CC1, which “activity change, negative = inhibition” value is on record?
Its value is -3.48%.

How did the “activity change, negative = inhibition” value turn out when Cc1cccc(NC(=O)c2cccc(S(=O)(=O)N3CCc4ccccc4C3)c2)n1 was run?
The value was -2.05%.

For CCc1cccc(NC(=O)Cn2c(=O)oc3cc(S(=O)(=O)N4CCOCC4)ccc32)c1, which “activity change, negative = inhibition” value is on record?
Its value is -29.4%.

CCC(=O)c1ccc(OCC(=O)Nc2cccc(S(=O)(=O)N3CCCCCC3)c2)cc1 was tested. Which “activity change, negative = inhibition” value did it give?
The value was -10.1%.

For CN(CC(=O)N1CCc2ccccc21)S(=O)(=O)c1cccc2cccnc12, which “activity change, negative = inhibition” value is on record?
Its value is 3.09%.

With Cc1ccc(S(=O)(=O)N(C)C)cc1NC(=O)C(C)[N+]12CCN(CC1)CC2 (stereo not drawn) as the compound, how does the “activity change, negative = inhibition” value read?
The value was -5.61%.

For CC1CCCN(Cc2c(O)ccc3c(=O)c(-c4nc5ccccc5s4)c(N)oc23)C1 (stereo not drawn), which “activity change, negative = inhibition” value is on record?
The value was -5.96%.

For CN1C(=O)C2C=CC1C1C(=O)N(c3ccccc3)C(=O)C21 (stereo not drawn), which “activity change, negative = inhibition” value is on record?
The value was -6.91%.
